TSHR antag = human thyrotropin receptor antagonism. activity change, negative = inhibition, % at 11.5 µM. P16473. TSHR-expressing cells, TSH-stimulated cAMP HTRF, 2 h; stronger effect = lower value. actives 0.2% (n = 330,000);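 active = activity change below a set negative limit, meaning inhibition stronger than a set level, cut at about -70% in these data; inconclusive = activity change between two set negative limits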; also: % is scaled to controls: 0 for no effect and ±100 for the full control effect
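TSHR-expressing cells were treated with compounds, then stimulated with TSH at EC80 (4nM final) for 2 hours at 37 deg C. Cellular cAMP was measured by HTRF competition between lysate cAMP and cAMP-d2 for a cryptate-labelled anti-cAMP antibody.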
PTHR1 agonist = activates the human parathyroid hormone receptor PTHR1. HEK293 GP2 PTHR1 cells, GloSensor cAMP luminescence, 1 h. Potency, µM (highest dose often 115 µM), for the others: top-dose activation, hits mostly activators. actives 0.075% (n = 410,000); also: potency is read from the fitted curve at half-maximal effect; nearly all actives have a fitted effect of over 55% in size
Target sequence (Q03431 whole entry, looked up): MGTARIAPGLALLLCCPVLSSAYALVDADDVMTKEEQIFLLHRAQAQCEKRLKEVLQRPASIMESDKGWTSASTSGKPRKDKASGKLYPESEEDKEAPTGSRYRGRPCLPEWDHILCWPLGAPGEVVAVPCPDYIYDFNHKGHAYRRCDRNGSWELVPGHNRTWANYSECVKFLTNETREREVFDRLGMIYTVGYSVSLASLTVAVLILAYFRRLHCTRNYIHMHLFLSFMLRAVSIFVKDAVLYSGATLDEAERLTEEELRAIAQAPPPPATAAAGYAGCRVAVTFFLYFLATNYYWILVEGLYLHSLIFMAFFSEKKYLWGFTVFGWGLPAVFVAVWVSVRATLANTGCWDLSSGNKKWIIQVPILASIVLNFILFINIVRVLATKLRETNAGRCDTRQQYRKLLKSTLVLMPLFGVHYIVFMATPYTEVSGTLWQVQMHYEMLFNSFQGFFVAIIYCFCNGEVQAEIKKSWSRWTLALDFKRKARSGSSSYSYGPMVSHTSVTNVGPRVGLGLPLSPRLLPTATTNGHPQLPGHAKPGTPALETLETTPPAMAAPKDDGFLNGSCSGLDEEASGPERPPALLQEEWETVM
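HEK-293-derived GP2 cells expressing PTHR1 and a GloSensor cAMP reporter, 3,000/well, plated overnight, given luciferin plus IBMX (each 0.5 mM as added) for 1 h at 37 °C, then compound for 1 h at 37 °C. Luminescence was read after 15 min at room temperature.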
GLP1R ag = activates the human GLP-1 receptor | actives 0.007% (n = 380,000) | HEK293 GLP-1R CRE-luciferase, luminescence, 4-6 h; cells express a hypersensitive GLP-1R form | P43220 | Potency, µM (top dose mostly 45.6 µM), for the others: at the highest dose activation, actives largely listed as activators; also: potency is read from the fitted curve at half-maximal effect; % of control where 0% means no effect
HEK293 tox = cytotoxic in the GLP-1 receptor inverse agonist counter-screen. Potency, µM (doses to about 38.3 µM), without a hit: at the highest dose activity change, negative = inhibition, actives largely listed as inhibitors. HEK293 cAMP-luciferase reporter cells, luminescence, 24 h. actives 0.13% (n = 410,000);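 also: loss of luciferase light is scored as toxicity; potency is read from the fitted curve at half-maximal effect; % is scaled to controls: 0 for no effect and ±100 for the full control effect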
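Seeding density was 200 cells/uL; after overnight-length (12 h) culture, 23 nL compounds went on for 24 h at 37 °C. Readout used a luciferase detection reagent, luminescence taken after 12 min at room temperature.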
GLP1R inv ag = acts as inverse agonist at human GLP-1 receptor; P43220; HEK293 GLP-1R CRE-luciferase, luminescence, 24 h; GLP-1R form is constitutively active; Potency, µM (titrated, usually from 38.3 µM), without a hit: top-dose activity change, negative = inhibition, most hits filed as inhibitors; actives 1.6% (n = 410,000); AID 624417; also: potency is read from the fitted curve at half-maximal effect; % is scaled to controls: 0 for no effect and ±100 for the full control effect; nearly all actives have a fitted effect of over 55% in size
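Inverse agonists were sought by their lowering of basal cAMP reporter luciferase output in HEK293 cells stably carrying constitutively active human GLP-1R, after 24 h compound treatment.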
Starred values were filed as active, the others as inactive; i = inactive; ? = inconclusive; · = no result given; [ ] = dose if it differs, or a comment. In the library only some 1.8% were active in any assay of this set; here they are far more common. Unless noted, calls follow the shape of the dose curve; as a rule, active = well fitted curve in the direction sought with a large enough effect; inconclusive = small, poorly fitted or top-dose-only effect, or another doubt; inactive = no such curve, though single readings can be large; an effect the other way counts as inactive or inconclusive.

SMILES	TSHR antag	PTHR1 agonist	GLP1R ag	HEK293 tox	GLP1R inv ag
CC1(C)CC(=O)C=C(c2cc3ccccc3s2)C1	·	i	-1%	?	11%
COc1cccc(C(=O)NCCc2csc(-c3ccc(Cl)cc3)n2)c1	·	i	·	-6%	?
COC(=O)c1cc(=O)n(Cc2cccs2)c(=Nc2ccc(F)cc2)s1	-14	-4%	-5%	?	3.5µM*
CCN(CC)C(=O)Cn1c(=O)n(-c2ccccc2)c(=O)c2sccc21	-81*	-16%	-5%	-5%	19%
CC(C)(C)c1cc(CCC(=O)N2CCCC2)cc(C(C)(C)C)c1O	-8	-12%	-1%	12%	?
CCCCNC(=O)C[C@@H]1C[C@@]2(C(=O)OCC)CCCC=C2N(CCc2ccc(OC)c(OC)c2)C1=O	·	-2%	·	-8%	1%
Cc1ccc(C(=O)NCC(C)(C)N2CCOCC2)s1	-10	-8%[57.5 µM]	-5%	-13%	4%
COc1ccccc1-c1n[nH]nc1C1=CC(=O)C[C@H](c2ccc(F)cc2)C1	·	-18%	-2%	1%	-8%
CC(C)(C)OC(=O)NCCCC[C@H](NC(=O)c1nc[nH]c1C(=O)N[C@@H](CCCCNC(=O)OC(C)(C)C)C(=O)OC(C)(C)C)C(=O)OC(C)(C)C	0	i	-4%	-3%	?
COc1ccc(-c2noc(-c3ccc(NCc4ccc(C)cc4)c([N+](=O)[O-])c3)n2)cc1OC	·	i	·	-8%	-2%
CCN1CCN(c2ccc(S(=O)(=O)N3CCOCC3)cc2NC(=O)C(C)Oc2cccc(Cl)c2)CC1 (centres undefined)	13	-68%	30%	0%	?
CCCCCOc1ccc(NC(=O)Cn2c(-c3nonc3N)nc3ccccc32)cc1	·	3%	·	12%	2%
COc1ccc(-c2cc3nc(C)c(CCC(=O)NC4CCCCC4)c(C)n3n2)c(OC)c1	·	-10%	-2%	-10%	9%
CCc1ccccc1NC(c1nnc(-c2cccc(F)c2)o1)c1ccc(F)cc1Cl (centres undefined)	·	i	·	-1%	11µM*
CC(C)(Oc1ccc(Cl)cc1)C(=O)NC1CCN(Cc2ccccc2)CC1	-1	i	6%	-7%	8.9µM*
COc1ccc(N2CCN(CCCNC(=O)c3ccc4nc(Cc5ccccc5)oc4c3)CC2)cc1	·	-33%	·	-21%	?
O=C(CCCN1C(=O)/C(=C/c2ccccc2Cl)SC1=S)N1CCCC1	-6	-24%	-7%	?	10µM*
O=C(NCCCN1CCN(c2ccccc2)CC1)c1ccc2nc(CCc3ccccc3)oc2c1	·	-35%	·	5%	16%
COc1ccc(CNC(=O)c2ccc(Cn3c(=O)c4cccn4c4cccnc43)cc2)cc1OC	·	2%	·	6%	17%
CC1CCN(c2ccc(-c3cccc(NC(=O)c4ccco4)c3)nn2)CC1	-11	-20%	13%	-15%	11µM*
Cc1ccc(C)c(CN2C(=O)CSc3ccc(C(=O)NCc4ccc(F)cc4)cc32)c1	·	-24%	-1%	5%	8%
CCc1ccc(-c2n[nH]nc2C2=CC(=O)C[C@H](c3ccc(F)cc3)C2)cc1	·	-56%	-5%	-10%	8.9µM*
C[C@H](NC(=O)c1nc[nH]c1C(=O)N[C@@H](CCCCNC(=O)OC(C)(C)C)C(=O)OC(C)(C)C)C(=O)OC(C)(C)C	0	i	-5%	-11%	10µM*
Cc1ccccc1NS(=O)(=O)c1cc(C(=O)NCCC2=CCCCC2)ccc1C	4	-25%[57.5 µM]	4%	?	11µM*
O=C(NC1CC2CCC(C1)N2Cc1nnnn1Cc1ccco1)NC12CC3CC(CC(C3)C1)C2 (centres undefined)	-15	-88%	-11%	-9%	10µM*
SMILES	TSHR antag	PTHR1 agonist	GLP1R ag	HEK293 tox	GLP1R inv ag
O=C(Cn1c(=O)nc(-c2ccccc2)c2ccccc21)Nc1cccc(C(F)(F)F)c1	·	?	·	-13%	2%
CC(C)NS(=O)(=O)c1ccc(Oc2ncc(C(F)(F)F)cc2Cl)cc1	-3	-35%	8%	-10%	?
Cc1ccc(NC(=O)C(NS(=O)(=O)c2ccc3c(c2)CCC(=O)N3)c2ccccc2)cc1C (centres undefined)	·	-5%	·	-2%	8%
N=c1c2c(n(Cc3ccc(Cl)cc3)c3c1CCC3)CCC2	-5	-34%	-3%	-9%	-8%
CC(/C=N/NC(=O)c1cccc(F)c1)=C\c1ccccc1	11	-17%	-6%	0%	10µM*
CCCCN1CC(c2nc3ccccc3n2CCCCOc2cc(C)cc(C)c2)CC1=O (centres undefined)	·	-21%	·	-11%	10µM*
CCN(CC)CC(=O)NC12CC3CC(CC(C3)C1)C2	4	i	2%	1%	-6%
CCOC(=O)C(C)N1C(=O)S/C(=C/c2cc(C)n(-c3ccncc3)c2C)C1=O (centres undefined)	-3	-17%	7%	-23%	?
Cc1ccc(/C=N/n2c(-c3ccccc3)csc2=S)cc1	·	·	-4%	·	·
CN(C)/C=C(/C(=O)c1ccc(Cl)cc1)S(=O)(=O)c1ccc(Cl)cc1	-114*	i	-9%	4%	-1%
COc1ccc2c(=O)c(-c3ccc(C)cc3)c(-c3ccccc3)oc2c1	-2	-8%	-3%	4%	7.9µM*
COc1ccc(-c2csc(NC(=O)C3CCN(c4ncnc5sc(C)c(C)c45)CC3)n2)cc1OC	-77*	-30%	10%	?	7.1µM*
COc1ccc2c(C#CCCO)c(-c3ccc(S(C)(=O)=O)cc3)sc2c1	-3	-9%	7%	25%	1%
Cc1ccnc(NC(=O)c2cccc(OC(F)F)c2)n1	-1	i	14%	0%	16%
COC(=O)c1cccc(C23CC4(C2)[C@H](CN(C)[C@@H]4c2ccccc2)C3c2ccccc2)c1 (some centres undefined)	10	i	2%	2%	8.9µM*
Cc1ccc(S(=O)(=O)N(C)c2ccc(OCC(=O)NCC3(N(C)C)CCCCC3)cc2)cc1	13	i	0%	0%	11µM*
COc1cc(/C=N/Nc2nc(Nc3ccccc3)nc(N3CCOCC3)n2)ccc1OC(=O)c1ccco1	-16	-13%	5%	-26%	4.5µM*
O=[N+]([O-])c1ccc(Sc2cccc3cccnc23)c([N+](=O)[O-])c1	1	i	0%	3.2µM*	?

Screens as filed in PubChem.
